# The supplement of paper PMC7380943
# Counter-ions that a name gives are not always drawn. ± gives the standard deviation of the averaged measurements.
# Tested on: CLZ3 (HCA2 human fibroblast dual HR-NHEJ reporter)
# Experiment: HR repair efficiency (tdTomato+ cells) relative to control (log10 fold); higher = more homologous recombination
# Settings: 5 µM; doxycycline 0.5 ug/mL
# 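Also: compound given one day before doxycycline, which switches on I-SceI endonuclease expression to create double-strand breaks within the integrated reporter.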
row,SMILES,HR repair efficiency (log10)
1,C[C@@H]1CC[C@]2(C(=O)O[C@@H]3O[C@H](CO)[C@@H](O)[C@H](O)[C@H]3O)CC[C@]3(C)C(=CC[C@@H]4[C@@]5(C)CC[C@H](O)[C@@](C)(CO)[C@@H]5CC[C@]43C)[C@@H]2[C@]1(C)O [Pedunculoside],0.237
2,O=C1OC2(c3ccccc3Oc3ccccc32)c2ccccc21 [Fluoran],0.0374
3,CC(C)(C)NCC(O)c1ccc(O)c(CO)c1 (configuration not stated) [Salbutamol Sulfate],-0.085
4,COc1cc([C@@H]2[C@H]3CO[C@@]4(O)C(=O)[C@@H]2C=C([C@H]2Oc5cc(O)cc(O)c5C(=O)[C@@H]2O)[C@@H]34)ccc1O [Silydianin],0.076 ± 0.0068
5,COc1c2ccoc2cc2oc(=O)ccc12 [Bergapten],0.125
6,CCCCC/C=C\C/C=C\CCCCCCCC(=O)O [Linoleic Acid],-0.0026
7,C=C1CCC[C@]2(C)C[C@]3(O)OC(=O)C(C)=C3C[C@@H]12 [Atractylenolide Ⅲ],0.0176
8,O=C(O)C(O)Cc1ccc(O)c(O)c1 (configuration not stated) [Sodium Danshensu],0.0346
9,CC1(C)CC[C@]2(C(=O)O)[C@H](O)C[C@]3(C)C(=CC[C@@H]4[C@@]5(C)CC[C@H](O)C(C)(C)[C@@H]5CC[C@]43C)[C@H]2C1 [Echinocystic acid],0.0642
10,C=CCc1ccc(O)c(-c2cc(CC=C)ccc2O)c1 [Magnolol],0.105
11,CC1(C)CCC2(C(=O)OC3OC(CO)C(O)C(O)C3O)CCC3(C)C(=CCC4C5(C)CCC(OC6OC(C(=O)O)C(OC7OCC(O)C(OC8OC(CO)C(O)C(O)C8O)C7O)C(O)C6O)C(C)(C)C5CCC43C)C2C1 (configuration not stated) [Oleanoside A],0.164
12,CC[C@H](CC[C@@H](C)[C@H]1CC[C@H]2[C@@H]3CC=C4C[C@@H](O)CC[C@]4(C)[C@H]3CC[C@]12C)C(C)C [β-Sitosterol],0.098
13,Nc1ncnc2c1ncn2[C@@H]1O[C@H](CO)C[C@H]1O [Cordycepin],-0.139
14,O=c1ccc2ccc(O)c(O)c2o1 [Daphnetin],0.146
15,CC(C)=CCC[C@](C)(O[C@@H]1O[C@H](CO[C@@H]2OC[C@H](O)[C@H](O)[C@H]2O)[C@@H](O)[C@H](O)[C@H]1O)[C@H]1CC[C@]2(C)[C@@H]1[C@H](O)C[C@@H]1[C@@]3(C)CC[C@H](O[C@@H]4O[C@H](CO)[C@@H](O)[C@H](O)[C@H]4O[C@@H]4O[C@H](CO)[C@@H](O)[C@H](O)[C@H]4O)C(C)(C)[C@@H]3CC[C@]12C [Ginsenoside Rb2],0.096
16,COc1cc2c(c(OC)c1OC)-c1c(cc(OC)c(OC)c1OC)C[C@H](C)[C@H](C)C2 [Schisandrin A],-0.0756
17,COc1cc2oc(=O)ccc2c(OC)c1C[C@@H](O)C(C)(C)O [Toddalolactone],0.018
18,Cc1cc(=O)c2c(O)c3c(cc2o1)OC(C)(C)[C@@H](O[C@@H]1O[C@H](CO)[C@@H](O)[C@H](O)[C@H]1O)C3 [Sec-O-Glucosylhamaudol],-0.0801
19,C[C@@]12C[C@@]3(O)O[C@@H](O1)[C@]1(COC(=O)c4ccccc4)[C@H]3C[C@@]12O[C@@H]1O[C@H](CO)[C@@H](O)[C@H](O)[C@H]1O [Paeoniflorin],0.213
20,C=C(C)C(=O)Cc1c(OC)ccc2ccc(=O)oc12 [Murrayone],-0.312
21,COC(=O)c1c2c(c3ccccc3c1O)OC(C)(C)C=C2 [Rubimaillin],-0.0243
22,C[C@@H]1O[C@@H](Oc2c(-c3ccc(O)c(O)c3)oc3cc(O)cc(O)c3c2=O)[C@H](O)[C@H](O)[C@H]1O [Quercitrin],0.0282
23,CO[C@H]1O[C@@H]2O[C@@]3(C)CC[C@H]4[C@H](C)CC[C@@H]([C@H]1C)[C@@]24OO3 [Artemether],0.186
24,CC(C)(O)CC[C@@H](O)C(C)(O)[C@H]1CC[C@@]2(O)C3=CC(=O)[C@@H]4C[C@@H](O)[C@@H](O)C[C@]4(C)[C@H]3CC[C@]12C (stereo partly drawn) [Β-Hydroxyecdysone],0.056
25,COc1c(O)cc2oc(-c3ccccc3)cc(=O)c2c1O [Oroxylin-A],0.0535
26,C[C@@H]1O[C@@H](O[C@H]2[C@H](Oc3cc(O)c4c(c3)O[C@H](c3ccc(O)cc3)CC4=O)O[C@H](CO)[C@@H](O)[C@@H]2O)[C@H](O)[C@H](O)[C@H]1O [Naringin],-0.0146
27,O=Cc1ccc(CO)o1 [5-Hydroxymethyl-2-furaldehyde (5-HMF)],-0.326
